The panel holds about 83,000 compounds, 20% with a hit somewhere; the sample as a whole holds those more often.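 The test compound was applied at a single concentration to cells in 96-well plates for 48 hours, and percent growth was recorded.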 Unmarked numbers belong to inactive results. Activity calls are given as the source filed them. Rule for the calls: active = growth percent below 10; inactive = the rest.
What follows are compounds tested on SW-620 colon (assay: NCI-60 one-dose screen, 48 h (100 = growth as untreated, 0 = no growth, -100 = all killed)). Conditions: 10 µM unless noted.
Compound `C#C[C@]1(O)CC[C@H]2[C@@H]3CC=C4c5sc(-c6ccc(F)cn6)nc5CC[C@]4(C)[C@H]3CC[C@@]21C` has a growth of 16.1%. Compound `CC(=NNc1ncnc2ccccc12)c1ccc(S(C)(=O)=O)cc1` has a growth of 104%. `COc1ccc(-c2cc(C(=O)N=Nc3c(O)[nH]c4ccccc34)c3ccccc3n2)cc1OC` gave a growth of 93.8%. `Fc1ccc(-c2cc3nc(C(Cl)Cl)nc(-c4ccc(Cl)cc4)n3n2)cc1` was tested, and the growth was -13.1% (active). With `CN(C)c1ccc(/C=C2\Cc3c(F)ccc(Br)c3C2=O)cc1` the growth was 89.9%. `COC(=O)C1CN(S(=O)(=O)/N=C2\NC(=O)NC2=C(Cl)Cl)C1` gave a growth of 114%. In the case of `c1ccc2c(NCCCn3ccnc3)c3oc4ccccc4c3nc2c1`, the growth is reported as -16.9% (active). For `Fc1ccc(-c2nc(C(Cl)Cl)nc3cc(-c4ccccc4)nn23)cc1`, the growth was -35.7% (active). `N#Cc1c(-c2ccc(F)cc2)nc2c(C#N)c(Nc3ccccc3)nn2c1N` showed a growth of 106%. `C#Cc1nc(C2=C(C)C(O)CC2)cs1` (stereo unspecified) showed a growth of 121%. For `O=C(O)CCCCCN1C(=O)/C(=C/c2ccc(O)c(O)c2)SC1=S`, the growth was 111%. `CCN1CCN(/C(=N\c2sc(-c3ccccc3)nc2-c2ccccc2)c2ccccc2)CC1` showed a growth of 84.9%. For `CS(=O)(=O)c1ccc(-c2nc3ccccn3c2/C=N/Nc2nc(-c3ccc(Br)cc3)cs2)cc1`, the growth was 98.2%. With `CS(=O)(=O)Nc1ccc(-c2nn(-c3ccc(S(C)(=O)=O)cc3)cc2/C=C/C(=O)c2ccc(NC(=O)CO[N+](=O)[O-])cc2)cc1` the growth was 113%. With `Clc1ccc(-c2cn3cc(Cc4ccc(Cl)c(Cl)c4)sc3n2)cc1` the growth was 51.7%. Work on `CC(O)C(NC(=O)C1CCCN1C(=O)CNC(=O)C1CC(=O)NCC(=O)NC(Cc2c[nH]c3ccccc23)C(=O)NC(Cc2ccc(O)cc2)C(=O)NCC(=O)NC(CO)C(=O)NC(CCC(N)=O)C(=O)NC(Cc2c[nH]c3ccccc23)C(=O)N1)C(=O)NCC(=O)NC(CCC(N)=O)C(=O)NC(CCCNC(=N)N)C(=O)NC(CC(=O)O)C(=O)O` (stereo unspecified) yielded a growth of 102%. With `O=C(CSc1nccc(=O)[nH]1)Nc1ccc(-c2nc3ccccc3[nH]2)cc1` the growth was 116%. Work on `O=c1[nH]c2ccccc2cc1CSc1ccccc1Nc1nccc(-c2ccc(C(F)(F)F)cc2)n1` yielded a growth of 68.1%. `CCOC(=O)c1c(Nc2ccccc2)nn2c(N)c(C#N)c(-c3ccc(OC)cc3)nc12` showed a growth of 94.7%. Work on `COc1ccc(C(=O)/C=C/c2ccc(OCc3ccc(Cl)cc3)c(OC)c2)cc1OC` yielded a growth of 43.1%. In the case of `CCCCCCNC(=O)Oc1ccc(/C(=C(/C)c2ccccc2)c2ccc(OCCN3CCCCCC3)cc2)cc1`, the growth is reported as -35.2% (active). With `Clc1ccc2oc3c(OCCCn4ccnc4)c4ccccc4nc3c2c1` the growth was 36.1%. In the case of `COc1ccc(-n2c(SCC(=O)Nc3ccc(-c4nc5ccccc5[nH]4)cc3)nc3ccccc3c2=O)cc1`, the growth is reported as 8.47% (active). `Cc1cc2nc3c4cc(Cl)ccc4n(CC(=O)NCCN(C)C)c3nc2cc1C` was tested, and the growth was -80.8% (active). For `Cc1ccc(-c2nc(C(Cl)Cl)nc3cc(-c4ccccc4)nn23)cc1`, the growth was -40.3% (active). With `C[C@@H]1CN(c2ccc3ncc(C#Cc4cncc(C(=O)Nc5ccc(CN6CCN(C)CC6)c(C(F)(F)F)c5)c4)n3n2)C[C@H](C)O1` the growth was -52.3% (active). With `OC1CCN(CCCOc2c3ccc(Cl)cc3nc3c2oc2ccccc23)CC1` the growth was -19.8% (active). In the case of `CC(C)(C)Nc1nc2c(OCCc3ccccc3)cccn2c1-c1cccc(F)c1`, the growth is reported as 9.7% (active). Compound `COc1cc(/C=C/C(=O)c2cc(OC)c(OC)c(OC)c2)ccc1OCc1ccccc1` has a growth of 13.2%. For `C#Cc1nc(C2=C(C)C(OC(C)=O)/C(=N/OC(C)=O)C2)cs1` (stereo unspecified), the growth was 8.98% (active). `COc1ccc(/C=N/NC(=O)c2[nH]c3ccc(Br)cc3c2-c2ccccc2)s1` gave a growth of 18.2%.
